Data on 13 targets can be found in the supplement of paper PMC12067093, “Discovery and optimisation of a covalent ligand for TRIM25 and its application to targeted protein ubiquitination” (Chemical Science, 2025).

Targets with the largest changes are over-represented here; the source holds about 21,000 in all.

Compound in this experiment: Cc1cc(ccc1-c1ccccc1)C(=O)N1CCCN(CC1)C(=O)CCl [compound 10]
Nature of the experiment: probe-labelled cysteine peptide fold change vs DMSO (competition) (log2 fold change); higher = less target engagement (more negative = stronger competition). As to conditions: THP-1, incubation time: 4 h.
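Further: competitive profiling in live THP-1 cells: cysteine peptides tagged with an iodoacetamide desthiobiotin (IA-DTB) probe, intensity after compound treatment relative to DMSO-treated cells.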

UniProt O75608, sequence (O75608 whole entry, looked up): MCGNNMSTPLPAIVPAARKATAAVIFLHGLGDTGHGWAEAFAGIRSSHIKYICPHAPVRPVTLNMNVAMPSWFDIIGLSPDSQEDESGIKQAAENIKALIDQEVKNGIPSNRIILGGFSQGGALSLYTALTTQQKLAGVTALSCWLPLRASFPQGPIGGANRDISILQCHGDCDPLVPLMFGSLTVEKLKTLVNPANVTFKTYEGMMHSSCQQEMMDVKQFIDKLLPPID
UniProt Q9NXB0, sequence (Q9NXB0 whole entry): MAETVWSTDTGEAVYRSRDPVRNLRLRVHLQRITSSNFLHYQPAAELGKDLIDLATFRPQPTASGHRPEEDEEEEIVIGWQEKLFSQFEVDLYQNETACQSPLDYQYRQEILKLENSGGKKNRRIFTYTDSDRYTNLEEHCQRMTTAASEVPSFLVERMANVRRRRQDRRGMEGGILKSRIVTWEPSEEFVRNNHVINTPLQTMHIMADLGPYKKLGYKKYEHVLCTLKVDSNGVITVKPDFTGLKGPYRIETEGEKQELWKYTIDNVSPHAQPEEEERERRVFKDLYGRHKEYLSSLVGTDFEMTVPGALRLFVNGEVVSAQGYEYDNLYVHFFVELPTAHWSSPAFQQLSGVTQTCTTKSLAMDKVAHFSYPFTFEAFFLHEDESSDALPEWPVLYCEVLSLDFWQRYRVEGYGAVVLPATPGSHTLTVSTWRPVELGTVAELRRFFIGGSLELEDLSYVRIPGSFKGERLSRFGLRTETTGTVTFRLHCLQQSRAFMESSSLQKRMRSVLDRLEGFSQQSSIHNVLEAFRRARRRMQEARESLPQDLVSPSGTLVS
UniProt P42285, sequence (P42285 whole entry, looked up): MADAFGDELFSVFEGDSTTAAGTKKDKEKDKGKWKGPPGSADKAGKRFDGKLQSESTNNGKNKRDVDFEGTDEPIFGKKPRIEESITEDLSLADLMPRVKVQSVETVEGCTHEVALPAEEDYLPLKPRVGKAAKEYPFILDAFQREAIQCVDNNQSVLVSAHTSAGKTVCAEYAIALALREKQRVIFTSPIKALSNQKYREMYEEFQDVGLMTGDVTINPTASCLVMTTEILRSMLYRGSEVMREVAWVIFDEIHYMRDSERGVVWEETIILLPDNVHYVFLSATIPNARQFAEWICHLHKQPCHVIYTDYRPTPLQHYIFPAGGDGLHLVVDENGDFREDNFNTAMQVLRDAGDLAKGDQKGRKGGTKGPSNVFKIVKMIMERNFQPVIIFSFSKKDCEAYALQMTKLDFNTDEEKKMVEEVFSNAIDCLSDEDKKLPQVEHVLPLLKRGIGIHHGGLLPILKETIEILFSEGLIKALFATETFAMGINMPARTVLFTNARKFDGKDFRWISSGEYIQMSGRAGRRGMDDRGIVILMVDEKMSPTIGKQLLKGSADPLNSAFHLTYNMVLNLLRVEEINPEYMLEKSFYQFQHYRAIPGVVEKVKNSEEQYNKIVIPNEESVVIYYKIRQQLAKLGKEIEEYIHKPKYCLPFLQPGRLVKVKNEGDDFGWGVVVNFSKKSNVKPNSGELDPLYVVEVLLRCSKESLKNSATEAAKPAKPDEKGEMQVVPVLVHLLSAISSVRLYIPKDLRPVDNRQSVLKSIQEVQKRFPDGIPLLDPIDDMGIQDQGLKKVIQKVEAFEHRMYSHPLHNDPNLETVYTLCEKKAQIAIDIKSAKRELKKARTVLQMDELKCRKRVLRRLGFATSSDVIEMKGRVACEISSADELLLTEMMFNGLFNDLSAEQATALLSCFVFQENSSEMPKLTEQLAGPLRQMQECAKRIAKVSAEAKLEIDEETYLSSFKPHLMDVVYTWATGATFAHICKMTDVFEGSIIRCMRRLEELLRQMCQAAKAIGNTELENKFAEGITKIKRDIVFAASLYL
UniProt P20645, sequence (P20645 whole entry, looked up): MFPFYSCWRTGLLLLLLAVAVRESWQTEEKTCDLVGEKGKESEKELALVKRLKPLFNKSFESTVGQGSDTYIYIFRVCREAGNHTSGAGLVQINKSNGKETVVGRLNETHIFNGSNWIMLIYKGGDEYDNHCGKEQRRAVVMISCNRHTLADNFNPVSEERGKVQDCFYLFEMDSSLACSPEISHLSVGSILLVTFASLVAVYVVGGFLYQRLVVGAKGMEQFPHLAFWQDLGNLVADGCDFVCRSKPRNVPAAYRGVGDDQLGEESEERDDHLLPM
UniProt Q32MZ4, sequence (Q32MZ4 whole entry, looked up): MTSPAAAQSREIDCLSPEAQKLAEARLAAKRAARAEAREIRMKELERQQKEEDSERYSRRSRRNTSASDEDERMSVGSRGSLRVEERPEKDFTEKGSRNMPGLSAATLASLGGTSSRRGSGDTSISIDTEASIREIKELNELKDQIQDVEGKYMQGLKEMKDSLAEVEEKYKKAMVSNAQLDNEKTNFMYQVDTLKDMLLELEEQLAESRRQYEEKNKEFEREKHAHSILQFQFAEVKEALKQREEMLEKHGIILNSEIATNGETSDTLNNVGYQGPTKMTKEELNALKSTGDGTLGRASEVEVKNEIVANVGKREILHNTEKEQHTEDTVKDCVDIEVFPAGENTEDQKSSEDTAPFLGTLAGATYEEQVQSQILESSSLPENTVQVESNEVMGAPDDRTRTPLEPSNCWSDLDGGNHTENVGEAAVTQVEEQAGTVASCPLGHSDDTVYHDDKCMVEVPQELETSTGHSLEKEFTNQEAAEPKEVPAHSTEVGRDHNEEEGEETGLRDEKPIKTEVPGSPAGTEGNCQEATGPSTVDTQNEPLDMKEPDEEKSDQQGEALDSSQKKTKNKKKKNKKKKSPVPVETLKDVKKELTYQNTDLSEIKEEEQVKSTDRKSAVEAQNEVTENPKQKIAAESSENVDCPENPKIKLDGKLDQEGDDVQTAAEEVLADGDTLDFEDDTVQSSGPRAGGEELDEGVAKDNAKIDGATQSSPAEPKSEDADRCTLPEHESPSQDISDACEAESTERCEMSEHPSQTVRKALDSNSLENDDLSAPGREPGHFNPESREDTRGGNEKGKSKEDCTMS
UniProt P35579, sequence (P35579 whole entry, looked up): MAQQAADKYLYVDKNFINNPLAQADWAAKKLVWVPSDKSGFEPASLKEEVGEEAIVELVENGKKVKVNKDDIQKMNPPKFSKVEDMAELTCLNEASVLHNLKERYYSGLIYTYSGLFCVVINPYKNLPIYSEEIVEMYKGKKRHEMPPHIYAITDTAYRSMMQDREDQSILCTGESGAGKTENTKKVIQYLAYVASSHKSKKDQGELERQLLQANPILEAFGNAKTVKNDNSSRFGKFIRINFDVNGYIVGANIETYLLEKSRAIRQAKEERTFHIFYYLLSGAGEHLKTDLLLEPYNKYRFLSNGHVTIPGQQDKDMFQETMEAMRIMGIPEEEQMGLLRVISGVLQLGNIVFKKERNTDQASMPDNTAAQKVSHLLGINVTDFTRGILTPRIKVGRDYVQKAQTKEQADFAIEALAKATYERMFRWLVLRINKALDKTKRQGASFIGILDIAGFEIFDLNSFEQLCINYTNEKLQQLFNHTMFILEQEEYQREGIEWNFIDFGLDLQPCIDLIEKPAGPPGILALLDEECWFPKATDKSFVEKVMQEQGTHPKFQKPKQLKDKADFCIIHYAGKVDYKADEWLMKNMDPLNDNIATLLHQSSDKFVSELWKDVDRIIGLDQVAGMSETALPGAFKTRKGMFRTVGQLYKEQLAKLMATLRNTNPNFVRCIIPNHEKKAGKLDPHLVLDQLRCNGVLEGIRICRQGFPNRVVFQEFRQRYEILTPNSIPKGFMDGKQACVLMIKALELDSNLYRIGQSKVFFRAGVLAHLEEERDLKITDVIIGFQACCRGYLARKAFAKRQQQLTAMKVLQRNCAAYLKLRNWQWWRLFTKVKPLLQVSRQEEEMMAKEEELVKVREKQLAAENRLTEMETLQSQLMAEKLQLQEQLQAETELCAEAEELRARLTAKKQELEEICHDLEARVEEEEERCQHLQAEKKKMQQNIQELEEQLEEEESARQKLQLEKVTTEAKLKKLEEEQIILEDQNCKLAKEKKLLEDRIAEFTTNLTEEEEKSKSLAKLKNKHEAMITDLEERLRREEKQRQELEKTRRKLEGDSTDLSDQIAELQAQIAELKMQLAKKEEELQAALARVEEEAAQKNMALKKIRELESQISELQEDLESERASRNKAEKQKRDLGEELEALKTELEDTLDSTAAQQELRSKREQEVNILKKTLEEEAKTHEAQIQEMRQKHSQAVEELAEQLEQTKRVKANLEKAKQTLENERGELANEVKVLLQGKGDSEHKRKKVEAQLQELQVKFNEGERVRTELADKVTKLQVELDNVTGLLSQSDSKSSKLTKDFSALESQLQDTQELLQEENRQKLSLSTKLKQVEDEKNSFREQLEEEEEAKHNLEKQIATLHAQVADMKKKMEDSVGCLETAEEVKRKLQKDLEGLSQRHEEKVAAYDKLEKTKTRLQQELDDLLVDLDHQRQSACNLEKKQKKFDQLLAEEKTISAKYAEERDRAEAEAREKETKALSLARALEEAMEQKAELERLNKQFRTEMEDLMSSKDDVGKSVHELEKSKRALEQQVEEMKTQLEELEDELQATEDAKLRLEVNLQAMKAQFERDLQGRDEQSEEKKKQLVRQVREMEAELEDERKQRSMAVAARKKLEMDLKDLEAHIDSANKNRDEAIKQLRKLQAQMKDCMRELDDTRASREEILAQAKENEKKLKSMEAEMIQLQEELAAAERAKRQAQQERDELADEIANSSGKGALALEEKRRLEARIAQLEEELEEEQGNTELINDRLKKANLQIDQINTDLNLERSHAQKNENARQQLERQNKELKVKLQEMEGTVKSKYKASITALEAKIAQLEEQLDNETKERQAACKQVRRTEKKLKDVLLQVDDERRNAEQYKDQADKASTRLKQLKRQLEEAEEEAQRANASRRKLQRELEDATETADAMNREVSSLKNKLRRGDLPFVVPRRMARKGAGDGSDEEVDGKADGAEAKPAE

On to “LIMS3_P0CW19-2_136_YCEHDFQMLFAPCCHQCGEFIIGR<|>LIMS1_P48059_74_YCEHDFQMLFAPCCHQCGEFIIGR (UniProt P48059+P0CW19)”, for which the “probe-labelled cysteine peptide fold change” value reads like this: (10 µM) 0.212; (50 µM) 0.138.
In the same order, the values of “M6PR_P20645_145_AVVMISCNR (UniProt P20645)” are -0.268 and -0.155.
Consider “MGMT_P16455_145_GNPVPILIPCHR (UniProt P16455)”, for which the “probe-labelled cysteine peptide fold change” value reads like this: (10 µM) -1.04; (50 µM) -1.29.
Turning to “MKS1_Q9NXB0_226_KYEHVLCTLK (UniProt Q9NXB0)”, the “probe-labelled cysteine peptide fold change” value runs as follows: (10 µM) -0.112; (50 µM) 0.305.
As for “MAP4K1_Q92918_334+335_SSSLGIPDADCCR (UniProt Q92918)”, the “probe-labelled cysteine peptide fold change” value reads like this: (10 µM) -0.26; (50 µM) -1.18.
As for “MYH9_P35579_671_CIIPNHEKK (UniProt P35579)”, the “probe-labelled cysteine peptide fold change” value runs as follows: (10 µM) -0.188; (50 µM) -1.18.
In the same order, the values of “MTREX_P42285_430_KMVEEVFSNAIDCLSDEDK (UniProt P42285)” are -0.306 and -0.485.
On to “MOB4_Q9Y3A3_134_HTLDGAACLLNSNK (UniProt Q9Y3A3)”, for which the “probe-labelled cysteine peptide fold change” value reads like this: (10 µM) -1.14; (50 µM) -3.77.
For the target “MCM3_P25205_119+123+126_TLTSCFLSCVVCVEGIVTK (UniProt P25205)”, the “probe-labelled cysteine peptide fold change” value runs as follows: (10 µM) -0.0216; (50 µM) -1.13.
For “LYPLA1_O75608_144_LAGVTALSCWLPLR (UniProt O75608)”, in that order: 0.21 and 0.0595.
In the same order, the values of “MRPL37_Q9BZE1_104_DQACYIFHHR (UniProt Q9BZE1)” are 0.0327 and -0.253.
For “LRRFIP1_Q32MZ4_456_CMVEVPQELETSTGHSLEK (UniProt Q32MZ4)”, in that order: -0.167 and -0.23.
For “MACF1_Q9UPN3_5309_DCDVQGLEHDMEEINAR (UniProt Q9UPN3)”, the “probe-labelled cysteine peptide fold change” value by setting is: (10 µM) 0.0885; (50 µM) 0.126.
